Test results reported in PubChem BioAssay (NCATS).
Inconclusive results are not listed. Activity calls are given as the source filed them. Calls follow the shape of the dose curve; as a rule, active = well fitted inhibition curve with a large enough effect; inconclusive = small, poorly fitted or top-dose-only effect; inactive = flat fitted curve, though single readings scatter.

How the values were obtained:
Assay in all cases: qHTS profiling for inhibitors of Plasmodium falciparum proliferation (AID 504749); also: nearly all actives have a fitted effect of over 60% in size
Conditions in all cases: P. falciparum in erythrocytes, SYBR Green DNA, 72 h; series mostly up to 28.7 µM
ATS189 = tested on: ATS189
Summary of the method: (§1)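 SYBR Green fluorescence of parasite DNA, read after lysis and overnight dark incubation, measured growth over 72 h in erythrocyte culture at 0.3% parasitemia and 2.5% hematocrit. Data normalised to DMSO and 0.29 uM artemisinin, with plate-drift correction.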

ATS95 = tested on: ATS95
Summary of the method: as §1

C2A = tested on: C2A
Summary of the method: as §1

CP185 = tested on: CP185
Summary of the method: as §1

CP191 = tested on: CP191
Summary of the method: as §1

CP192 = tested on: CP192
Summary of the method: as §1

CP194 = tested on: CP194
Summary of the method: as §1

CP201 = tested on: CP201
Summary of the method: as §1

CP203 = tested on: CP203
Summary of the method: as §1

CP211 = tested on: CP211
Summary of the method: as §1

Measured: Potency
Potency is read from the fitted curve at half-maximal effect.

CCCC(C)(COC(N)=O)COC(N)=O
inactive: ATS189 | ATS95 | C2A | CP185 | CP191 | CP192 | CP194 | CP201 | CP203 | CP211

COP(=S)(OC)Oc1ccc(S(=O)(=O)N(C)C)cc1
inactive: ATS189 | ATS95 | C2A | CP185 | CP191 | CP192 | CP194 | CP201 | CP203 | CP211

CC(C)(C)NCC(O)c1cc(Cl)c(N)c(C(F)(F)F)c1 (stereo not drawn)
inactive: CP192 | CP201
active: ATS189 7.08 µM | C2A 10 µM | CP185 10 µM | CP191 4.47 µM

COC(=O)C(c1ccccc1)C1CCCCN1 (stereo not drawn)
inactive: ATS189 | ATS95 | C2A | CP185 | CP191 | CP192 | CP201 | CP203 | CP211

O=C(Nc1ccc(Br)cc1)c1cc(Br)cc(Br)c1O
inactive: ATS189 | ATS95 | C2A | CP185 | CP191 | CP192 | CP194 | CP201 | CP211

O=C1c2ccccc2C(=O)C1C(=O)C(c1ccccc1)c1ccccc1
inactive: ATS189 | ATS95 | C2A | CP185 | CP191 | CP192 | CP194 | CP203 | CP211

C=CCN1C[C@H](C)N([C@H](c2ccc(C(=O)N(CC)CC)cc2)c2cccc(OC)c2)C[C@H]1C
inactive: CP192 | CP194 | CP201 | CP203 | CP211

O=C1c2ccccc2C(=O)c2ccccc21
inactive: ATS95 | C2A | CP185 | CP192 | CP194 | CP201 | CP203 | CP211

O=C1Nc2ccc(Cl)cc2C(c2ccccc2Cl)=NC1O (stereo not drawn)
inactive: ATS189 | C2A | CP185 | CP191 | CP192 | CP194 | CP201 | CP203 | CP211

Clc1ccc(C(c2ccc(Cl)cc2)C(Cl)(Cl)Cl)cc1
inactive: ATS95 | C2A | CP185 | CP192 | CP201 | CP211

O=C(N/N=C/c1ccc([N+](=O)[O-])o1)c1cc([N+](=O)[O-])cc([N+](=O)[O-])c1O
active: ATS189 0.316 µM | C2A 0.0178 µM | CP185 0.0631 µM | CP191 0.178 µM

COc1ccc2c(c1OC)C(=O)O[C@H]2[C@@H]1c2cc3c(cc2CCN1C)OCO3
inactive: CP192 | CP194 | CP201 | CP203 | CP211

Cc1ncsc1CCCl
inactive: ATS189 | ATS95 | C2A | CP185 | CP191 | CP192 | CP194 | CP201 | CP203 | CP211

CC(C)NC(C)C
inactive: ATS189 | ATS95 | C2A | CP185 | CP191 | CP192 | CP194 | CP201 | CP203 | CP211

COC1CC(=C(c2cccs2)c2cccs2)C[N+](C)(C)C1 (stereo not drawn)
active: ATS189 8.91 µM | CP185 6.31 µM | CP191 5.01 µM | CP203 12 µM

C[C@](O)(CS(=O)(=O)c1ccc(F)cc1)C(=O)Nc1ccc(C#N)c(C(F)(F)F)c1
inactive: ATS189 | ATS95 | C2A | CP185 | CP191 | CP192 | CP194 | CP201 | CP211

C[C@]12CC[C@@H]3c4ccc(OC(=O)N(CCCl)CCCl)cc4CC[C@H]3[C@@H]1CC[C@@H]2O
inactive: ATS189 | ATS95 | C2A | CP185 | CP191 | CP192 | CP194 | CP201 | CP203 | CP211

CNC(C)(C)Cc1ccccc1
inactive: ATS189 | ATS95 | C2A | CP185 | CP191 | CP194 | CP201 | CP203 | CP211

O=c1oc2ccccc2c(O)c1Cc1c(O)c2ccccc2oc1=O
inactive: ATS189 | ATS95 | C2A | CP185 | CP191 | CP192 | CP194 | CP201 | CP203 | CP211

NC(=O)c1cc([N+](=O)[O-])cc([N+](=O)[O-])c1
inactive: ATS95 | C2A | CP192 | CP194 | CP201 | CP203

CCOC(=O)CC(SP(=S)(OC)OC)C(=O)OCC (stereo not drawn)
inactive: ATS189 | ATS95 | C2A | CP185 | CP191 | CP192 | CP194 | CP201 | CP203 | CP211

O=C1OC(c2ccc(O)c(S(=O)(=O)O)c2)(c2ccc(O)c(S(=O)(=O)O)c2)c2c(Br)c(Br)c(Br)c(Br)c21
inactive: ATS189 | ATS95 | C2A | CP185 | CP191 | CP192 | CP194 | CP201 | CP203 | CP211

O=C1CN=C(c2ccccc2)c2cc([N+](=O)[O-])ccc2N1
inactive: ATS189 | ATS95 | C2A | CP185 | CP191 | CP192 | CP194 | CP201 | CP203 | CP211

CCC(C)(C)c1ccc(O)cc1
inactive: ATS189 | C2A | CP185 | CP191 | CP192 | CP194 | CP201 | CP203 | CP211

COc1ccc2c(c1)C13CCCC[C@@H]1C(C2)N(C)CC3 (stereo partly drawn)
inactive: ATS189 | C2A | CP191 | CP192 | CP201 | CP211

Cc1nnc2n1-c1ccc(Cl)cc1C(c1ccccc1)=NC2
inactive: C2A | CP185 | CP191 | CP192 | CP194 | CP201 | CP203 | CP211

O=P1(N(CCCl)CCCl)NCCCO1 (stereo not drawn)
inactive: ATS189 | ATS95 | C2A | CP185 | CP191 | CP192 | CP194 | CP201 | CP203 | CP211

CCOP(=S)(OCC)Oc1ccc2c(C)c(Cl)c(=O)oc2c1
inactive: C2A | CP192

Clc1cccc(SC2CCNCC2)n1
inactive: ATS189 | ATS95 | C2A | CP185 | CP191 | CP192 | CP194 | CP201 | CP203 | CP211

Nc1ccc([As](=O)(O)O)cc1
inactive: ATS189 | ATS95 | C2A | CP185 | CP191 | CP192 | CP194 | CP201 | CP203 | CP211

CN1C(=O)COc2c(C(=O)NC3CN4CCC3CC4)cc(Cl)cc21 (stereo not drawn)
inactive: ATS189 | ATS95 | C2A | CP185 | CP191 | CP192 | CP194 | CP201 | CP203 | CP211

CN1CCC(O)(c2ccc(F)cc2)C(C(=O)c2ccc(F)cc2)C1 (stereo not drawn)
inactive: ATS189 | ATS95 | C2A | CP185 | CP191 | CP192 | CP194 | CP201 | CP203 | CP211

CC(C)(C)NCC(O)c1ccccc1Cl (stereo not drawn)
inactive: C2A | CP191 | CP192 | CP201 | CP211
